Where “and” joins values, the source holds several entries; their conditions need not be identical. Equal entries are not always repeated. The whole screen tested about 5,500 compounds, of which about 2,000 (36%) were called active. Another 18% or so got no clear call; they are omitted. Cut-off read from the data, not from the text of the source: active = normalized growth mostly below about 0.91 (no sharp cut-off); inconclusive = no clear call, values can overlap the other calls; inactive = mostly above about 0.92. The list shows a part of the results.
Test: chemical genetic growth profiling, strain panel (AID 1159580);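 note: tested at 20 µM; growth read once vehicle control cultures reached saturation at 30 °C; 1 = growth at the plate median or of vehicle wells; lower values mean less growth of the strain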
Details: growth OD

Measured: normalized growth

Cc1nc2ccccn2c(=O)c1CCN1CCC(C(=O)c2ccc(F)cc2)CC1
inactive: S. cerevisiae deletion strains, locus YJR075W, strain HOC1, hits give low values 0.974 and 1.01 | S. cerevisiae deletion strains, locus YKL009W, strain mrt4, hits give low values 1.01 | S. cerevisiae deletion strains, locus YKL068W, hits give low values 1 | S. cerevisiae deletion strains, locus YKL085W, strain MDH1 (second series), hits give low values 1.03 | S. cerevisiae deletion strains, locus YKL085W, strain MDH1, hits give low values 1.03 | S. cerevisiae deletion strains, locus YKL160W, strain elf1, hits give low values 0.991 | S. cerevisiae deletion strains, locus YKL190W, strain CNB1, hits give low values 1.02 | S. cerevisiae deletion strains, locus YKR001C, strain vps1, hits give low values 0.995 | S. cerevisiae deletion strains, locus YKR026C, strain gcn3, hits give low values 0.98 | S. cerevisiae deletion strains, locus YKR091W, strain srl3, hits give low values 0.994 | S. cerevisiae deletion strains, locus YLL001W, strain dnm1, hits give low values 0.997 | S. cerevisiae deletion strains, locus YLL026W, hits give low values 0.989 | S. cerevisiae deletion strains, locus YLL041C, strain sdh2, hits give low values 0.991 | S. cerevisiae deletion strains, locus YLR027C, strain aat2, hits give low values 1 | S. cerevisiae deletion strains, locus YLR039C, strain RIC1, hits give low values 1.03 | S. cerevisiae deletion strains, locus YLR058C, strain SHM2, hits give low values 1.02 | S. cerevisiae deletion strains, locus YLR102C, strain apc9, hits give low values 0.993 | S. cerevisiae deletion strains, locus YLR113W, strain HOG1, hits give low values 1.01 | S. cerevisiae deletion strains, locus YLR221C, strain rsa3, hits give low values 1 | S. cerevisiae deletion strains, locus YLR258W, strain gsy2, hits give low values 0.986 | S. cerevisiae deletion strains, locus YLR262C, strain YPT6 (second series), hits give low values 0.954 | S. cerevisiae deletion strains, locus YLR262C, strain YPT6, hits give low values 1.05 | S. cerevisiae deletion strains, locus YLR268W, strain sec22, hits give low values 0.995 | S. cerevisiae deletion strains, locus YLR320W, strain mms22, hits give low values 1 | S. cerevisiae deletion strains, locus YLR330W, strain CHS5, hits give low values 1.02 | S. cerevisiae deletion strains, locus YLR342W, strain FKS1 (second series), hits give low values 0.988 | S. cerevisiae deletion strains, locus YLR342W, strain FKS1, hits give low values 0.988 | S. cerevisiae deletion strains, locus YLR357W, strain rsc2, hits give low values 0.924 | S. cerevisiae deletion strains, locus YLR370C, strain arc18, hits give low values 0.991 | S. cerevisiae deletion strains, locus YLR371W, strain rom2, hits give low values 0.989 | S. cerevisiae deletion strains, locus YLR384C, strain iki3, hits give low values 0.985 | S. cerevisiae deletion strains, locus YLR418C, strain cdc73, hits give low values 1.01 | S. cerevisiae deletion strains, locus YML016C, strain PPZ1, hits give low values 1.02 | S. cerevisiae deletion strains, locus YML032C, strain rad52, hits give low values 0.985 | S. cerevisiae deletion strains, locus YML120C, strain ndi1, hits give low values 1 | S. cerevisiae deletion strains, locus YML124C, strain tub3, hits give low values 0.995 | S. cerevisiae deletion strains, locus YMR058W, strain fet3, hits give low values 1 | S. cerevisiae deletion strains, locus YMR078C, strain ctf18, hits give low values 0.994 | S. cerevisiae deletion strains, locus YMR125W, strain sto1, hits give low values 0.962 | S. cerevisiae deletion strains, locus YMR129W, hits give low values 0.998 | S. cerevisiae deletion strains, locus YMR205C, strain PFK2, hits give low values 0.985 | S. cerevisiae deletion strains, locus YMR223W, strain ubp8, hits give low values 0.966 | S. cerevisiae deletion strains, locus YMR231W, strain pep5, hits give low values 0.977 | S. cerevisiae deletion strains, locus YMR307W, strain GAS1, hits give low values 1.01 and 1 | S. cerevisiae deletion strains, locus YNL067W, strain RPL9B, hits give low values 1.04 | S. cerevisiae deletion strains, locus YNL071W, strain lat1, hits give low values 0.993 | S. cerevisiae deletion strains, locus YNL128W, strain TEP1, hits give low values 1.02 and 1.01 | S. cerevisiae deletion strains, locus YNL153C, strain GIM3, hits give low values 1.06 | S. cerevisiae deletion strains, locus YNL175C, strain NOP13, hits give low values 1.01 | S. cerevisiae deletion strains, locus YNL183C, strain NPR1, hits give low values 0.979 | S. cerevisiae deletion strains, locus YNL197C, strain WHI3, hits give low values 1.03 | S. cerevisiae deletion strains, locus YNL209W, strain ssb2, hits give low values 0.994 | S. cerevisiae deletion strains, locus YNL224C, strain SQS1, hits give low values 1.01 | S. cerevisiae deletion strains, locus YNL233W, strain BNI4, hits give low values 1.03 | S. cerevisiae deletion strains, locus YNL248C, strain rpa49, hits give low values 0.979 | S. cerevisiae deletion strains, locus YNL250W, strain rad50, hits give low values 0.999 | S. cerevisiae deletion strains, locus YNL271C, strain bni1, hits give low values 0.977 | S. cerevisiae deletion strains, locus YNL298W, strain CLA4, hits give low values 0.987 | S. cerevisiae deletion strains, locus YNL307C, strain MCK1, hits give low values 0.987 | S. cerevisiae deletion strains, locus YNL322C, strain KRE1 (second series), hits give low values 0.966 | S. cerevisiae deletion strains, locus YNL322C, strain KRE1, hits give low values 1.02 and 1.01 | S. cerevisiae deletion strains, locus YNR049C, strain mso1, hits give low values 0.995 | S. cerevisiae deletion strains, locus YNR052C, strain pop2, hits give low values 0.974 | S. cerevisiae deletion strains, locus YOL006C, strain TOP1, hits give low values 1.09 | S. cerevisiae deletion strains, locus YOL012C, strain htz1 1.02 | S. cerevisiae deletion strains, locus YOL147C, strain pex11, hits give low values 0.997 | S. cerevisiae deletion strains, locus YOR001W, strain rrp6, hits give low values 1.01 | S. cerevisiae deletion strains, locus YOR061W, strain CKA2, hits give low values 1.02 | S. cerevisiae deletion strains, locus YOR069W, strain VPS5, hits give low values 1.02 | S. cerevisiae deletion strains, locus YOR070C, strain gyp1, hits give low values 0.988 | S. cerevisiae deletion strains, locus YOR080W, strain dia2, hits give low values 0.981 | S. cerevisiae deletion strains, locus YOR083W, strain WHI5 (second series), hits give low values 1.02 | S. cerevisiae deletion strains, locus YOR083W, strain WHI5, hits give low values 0.946 | S. cerevisiae deletion strains, locus YOR106W, strain vam3, hits give low values 0.994 | S. cerevisiae deletion strains, locus YOR136W, strain idh2, hits give low values 0.996 | S. cerevisiae deletion strains, locus YOR144C, strain elg1, hits give low values 0.997 | S. cerevisiae deletion strains, locus YOR184W, strain ser1, hits give low values 0.988 | S. cerevisiae deletion strains, locus YOR231W, strain MKK1, hits give low values 1.04 | S. cerevisiae deletion strains, locus YOR265W, strain rbl2, hits give low values 0.989 | S. cerevisiae deletion strains, locus YOR270C, strain vph1, hits give low values 1.01 | S. cerevisiae deletion strains, locus YOR290C, strain snf2, hits give low values 0.989 | S. cerevisiae deletion strains, locus YOR316C, strain cot1, hits give low values 0.999 | S. cerevisiae deletion strains, locus YPL051W, strain arl3, hits give low values 0.987 | S. cerevisiae deletion strains, locus YPL055C, strain LGE1, hits give low values 1.09 | S. cerevisiae deletion strains, locus YPL078C, strain atp4, hits give low values 0.989 | S. cerevisiae deletion strains, locus YPL106C, strain sse1, hits give low values 0.963 | S. cerevisiae deletion strains, locus YPL240C, strain hsp82, hits give low values 0.983 | S. cerevisiae deletion strains, locus YPL241C, strain CIN2, hits give low values 1.02 | S. cerevisiae deletion strains, locus YPL256C, strain CLN2, hits give low values 1.05 | S. cerevisiae deletion strains, locus YPR119W, strain clb2, hits give low values 1 | S. cerevisiae deletion strains, locus YPR141C, strain kar3, hits give low values 1 | S. cerevisiae deletion strains, locus YPR163C, strain tif3, hits give low values 0.992 | S. cerevisiae deletion strains, locus YPR167C, strain met16, hits give low values 0.991 | S. cerevisiae deletion strains, strain wtn01, hits give low values 1.02 | S. cerevisiae strains, strain wild type, hits give low values 1.01

Source: PubChem BioAssay AID1159580 (chemical genetic matrix, 2015)
